# High-throughput results (PubChem)
# NS1 inh – qHTS Assay for Inhibitors of Influenza NS1 Protein Function. 0.4% of 270,000 active. Potency, µM (doses to about 46.1 µM), inactives show at the top dose activity, positive = more growth; calls by dose curve; further: potency means the concentration at half of the fitted maximal effect; actives are rising curves; nearly all actives have a fitted effect of over 50% in size
#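 Growth recovery, yeast-based: influenza A NS1 expressed in S. cerevisiae causes slow growth, and suppressors are detected by OD600. The parent strain without NS1 is used as positive control.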
# Shiga inhibitor – A qHTS for Small Molecule Inhibitors of Shiga Toxin | Vero cells, Shiga toxin protein synthesis inhibition reporter | inhibition, % at 38.7 µM | 9.2% of 290,000 active | AID 2315, 2010; in the data active means inhibition mostly above about 28%, no sharp cut-off; inactive means mostly below about 43%; further: 0% is about no effect
# AmpC no deterg – qHTS Inhibitors of AmpC Beta-Lactamase (assay without detergent) | 0.52% of 330,000 active | P00811 | AmpC nitrocefin hydrolysis, absorbance 480 nm, 0.0001% Triton | Potency, µM (highest dose often 57.1 µM), for the others: at the highest dose activity change, negative = inhibition, usual class: inhibitors;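 further: potency means the concentration at half of the fitted maximal effect; plate controls were no compound for no effect and no enzyme for full effect; nearly all actives have a fitted effect of over 20% in size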
# Target sequence (P00811 whole entry, looked up): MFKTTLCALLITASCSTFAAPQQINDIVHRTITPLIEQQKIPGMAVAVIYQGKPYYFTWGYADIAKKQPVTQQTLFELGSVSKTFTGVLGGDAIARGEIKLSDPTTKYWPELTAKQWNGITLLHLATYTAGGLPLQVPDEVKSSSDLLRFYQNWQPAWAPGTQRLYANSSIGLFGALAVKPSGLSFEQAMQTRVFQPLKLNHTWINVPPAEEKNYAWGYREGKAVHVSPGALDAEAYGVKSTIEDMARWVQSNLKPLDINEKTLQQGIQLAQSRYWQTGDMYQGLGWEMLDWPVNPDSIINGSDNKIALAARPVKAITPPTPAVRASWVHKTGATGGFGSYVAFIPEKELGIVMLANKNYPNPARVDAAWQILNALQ
#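 AmpC (5.3 nM in the dispensed reagent) in 20 mM phosphate pH 7.0 with 0.01% (detergent screen) or 0.0001% Triton X-100 was preincubated with compounds for 15 min at room temperature. Nitrocefin was then added from an 800 uM solution, and hydrolysis was followed at 480 nm.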
# AmpC detergent – qHTS Inhibitors of AmpC Beta-Lactamase (assay with detergent); P00811; AmpC hydrolysis of nitrocefin, absorbance 480 nm, 0.01% Triton; Potency, µM (series often up to 114 µM), inactives show top-dose activity change, negative = inhibition, hits mostly inhibitors; 0.041% of 370,000 active; AID 485294, 2010;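 further: potency means the concentration at half of the fitted maximal effect; 0% = no-compound wells and -100% = no-enzyme wells; nearly all actives have a fitted effect of over 25% in size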
#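 AmpC (5.3 nM in the dispensed reagent) in 20 mM phosphate pH 7.0 with 0.01% (detergent screen) or 0.0001% Triton X-100 was preincubated with compounds for 15 min at room temperature. Nitrocefin was then added from an 800 uM solution, and hydrolysis was followed at 480 nm.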
# CHX counter – Cycloheximide Counterscreen for Small Molecule Inhibitors of Shiga Toxin. cell reporter, cycloheximide protein synthesis inhibition counterscreen. max response, %. 12% of 300,000 active. AID 2314, 2010; in the data active means max response mostly above about 13%, no sharp cut-off; inactive means mostly below about 14%; further: read at 38.3 µM for the half of the compounds with a filed dose; 0% is about no effect
# Flu NS1 inh – Assay for Inhibitors of Influenza NS1 Protein Function: Hit Validation. 1,400 tested, under 10 active. influenza NS1 function cell assay, 15-point titration. shares compounds with NS1 inh. activity change, negative = inhibition, % at 32.9 µM; calls by dose curve; further: 0% is about no effect
# Flu PR8 replic – Assay for Inhibitors of Influenza NS1 Protein Function: Influenza virus replication assay in MDCK cells infected with virus A/PR/8/34; shares compounds with NS1 inh; MDCK infected influenza A/PR/8/34, virus titer TCID50; hits give low values; virus titer (log TCID50), log10 TCID50 at 5 µM; 30% of 95 active; call rule not given here
# Numbers without * were called inactive; ? = inconclusive; nt = no result given. The full list was thinned out, with hits kept by preference. Unless noted, the call rests on the fitted dose curve; in most records, active means well fitted curve in the direction sought with a large enough effect; inconclusive means small, poorly fitted or top-dose-only effect, or another doubt; inactive means no such curve, though single readings can be large; an effect the other way counts as inactive or inconclusive.
SMILES,NS1 inh,Shiga inhibitor,AmpC no deterg,AmpC detergent,CHX counter,Flu NS1 inh,others
COc1ccc(-c2cc(C(=O)Nc3nc4c(C)cccc4s3)c3ccccc3n2)cc1OC,11µM*,29,-36%,?,-2,9,
O=C(Nc1ccc(N2CCN(C(=O)c3ccc(Cl)cc3)CC2)cc1)c1ccc2c(c1)OCCO2,7%,-4,0%,3%,-2,nt,
O=C(O)Cn1ccc2ccccc21,?,-6,-17%,-8%,-2,nt,
Cn1c(-c2ccc(F)cc2)cnc1SCC(=O)Nc1ccccc1,-9%,7,-11%,-2%,15,nt,
O=C(C1CCCN(S(=O)(=O)c2cccc3nonc23)C1)N1CCC(Cc2ccccc2)CC1 (stereo unspecified),10µM*,-13,nt,-4%,-3,-33,
O=c1cc(N2CCc3ccccc32)[nH]c(=O)n1-c1ccc(Br)cc1,6.3µM*,3,?,?,-1,22,
O=C(/C=C/c1cccnc1)c1cccc(O)c1,?,-5,-23%,-12%,-2,?,
Cc1ccccc1NC(=S)N/N=C/C(C)c1ccccc1 (stereo unspecified),nt,2,-24%,3%,16,nt,
Cc1nc(SCC(=O)Nc2nccs2)c(C#N)c(C)c1C,nt,nt,-10%,3%,nt,nt,
CCOC(=O)C1=C(C)N=C2SC(C)C(=O)N2C1c1ccc(C(=O)OC)cc1 (stereo unspecified),7.9µM*,-9,5%,-2%,-1,-1,
C=CCNC(=S)NNC(=O)c1csc(CC)c1,8%,19,-12%,-1%,8,nt,
c1ccc(-c2nnc(CSc3nc4ccccc4[nH]3)o2)cc1,-159%,13,-20%,-12%,1,nt,
COc1ccccc1/C=C1\CCCC2=C1Nc1nnnn1C2c1ccccc1OC (stereo unspecified),?,8,-57%,-8%,-3,?,Flu PR8 replic=8.5
CCOC(=O)N1CCN(S(=O)(=O)N2CCCC(C(=O)NCCCN3CC(C)CC(C)C3)C2)CC1 (stereo unspecified),?,-8,2%,?,-4,-4,Flu PR8 replic=6*
CC1(OC(=O)c2cccs2)C(=O)C=C2C=C3CCCN3C=C2C1=O (stereo unspecified),?,-1,33%,2%,-6,34,
Cc1oc(CN2CCOCC2)cc1C(=O)O,nt,13,-15%,-16%,-3,nt,
O=C(OCCN=C1NS(=O)(=O)c2ccccc21)c1cccnc1,?,-5,-14%,6%,2,-4,
Cc1ccc(-c2cc(NC(=O)c3ccccc3Cl)on2)cc1,nt,nt,nt,6%,nt,nt,
CCC1Oc2ccc(C)cc2N(CC(=O)NCCCN2CCCCC2C)C1=O (stereo unspecified),?,-15,21%,2%,-1,-19,
COc1ccc(NC(=S)NCCC(c2ccccc2)c2ccccc2)c(OC)c1,11µM*,3,-35%,?,-1,?,
Cc1ccc(C)c(/C(O)=C2\C(=O)C(=O)N(Cc3cccnc3)C2c2cccnc2)c1 (stereo unspecified),?,5,-3%,-1%,-5,nt,
COc1ccc(-c2cn[nH]c2N)c(OC)c1,8.9µM*,-7,79%,-6%,1,1,
COc1cc(NS(=O)(=O)c2ccc(NC(=O)COc3ccccc3Cl)cc2)nc(OC)n1,14µM*,0,-39%,-6%,1,-2,
